Measurements taken from PMC4336329 (PLoS ONE, 2015).
Screen size: about 310,000 compounds; about 14,000 (4.5%) showed an effect of 50% or more. The effect is printed as a negative number. What follows is part of a selection rich in strong results, with near analogues and random picks from the rest.
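Note: peak tail current of the secondary pulse compared with the same well before compound.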

What follows are compounds tested against human ether-à-go-go-related gene (hERG) potassium channel (human, UniProt Q12809) (assay: primary screen, population patch clamp on CHO cells stably expressing hERG; higher = less effect of the substance).
Chain of human ether-à-go-go-related gene (hERG) potassium channel (Q12809 whole entry, looked up): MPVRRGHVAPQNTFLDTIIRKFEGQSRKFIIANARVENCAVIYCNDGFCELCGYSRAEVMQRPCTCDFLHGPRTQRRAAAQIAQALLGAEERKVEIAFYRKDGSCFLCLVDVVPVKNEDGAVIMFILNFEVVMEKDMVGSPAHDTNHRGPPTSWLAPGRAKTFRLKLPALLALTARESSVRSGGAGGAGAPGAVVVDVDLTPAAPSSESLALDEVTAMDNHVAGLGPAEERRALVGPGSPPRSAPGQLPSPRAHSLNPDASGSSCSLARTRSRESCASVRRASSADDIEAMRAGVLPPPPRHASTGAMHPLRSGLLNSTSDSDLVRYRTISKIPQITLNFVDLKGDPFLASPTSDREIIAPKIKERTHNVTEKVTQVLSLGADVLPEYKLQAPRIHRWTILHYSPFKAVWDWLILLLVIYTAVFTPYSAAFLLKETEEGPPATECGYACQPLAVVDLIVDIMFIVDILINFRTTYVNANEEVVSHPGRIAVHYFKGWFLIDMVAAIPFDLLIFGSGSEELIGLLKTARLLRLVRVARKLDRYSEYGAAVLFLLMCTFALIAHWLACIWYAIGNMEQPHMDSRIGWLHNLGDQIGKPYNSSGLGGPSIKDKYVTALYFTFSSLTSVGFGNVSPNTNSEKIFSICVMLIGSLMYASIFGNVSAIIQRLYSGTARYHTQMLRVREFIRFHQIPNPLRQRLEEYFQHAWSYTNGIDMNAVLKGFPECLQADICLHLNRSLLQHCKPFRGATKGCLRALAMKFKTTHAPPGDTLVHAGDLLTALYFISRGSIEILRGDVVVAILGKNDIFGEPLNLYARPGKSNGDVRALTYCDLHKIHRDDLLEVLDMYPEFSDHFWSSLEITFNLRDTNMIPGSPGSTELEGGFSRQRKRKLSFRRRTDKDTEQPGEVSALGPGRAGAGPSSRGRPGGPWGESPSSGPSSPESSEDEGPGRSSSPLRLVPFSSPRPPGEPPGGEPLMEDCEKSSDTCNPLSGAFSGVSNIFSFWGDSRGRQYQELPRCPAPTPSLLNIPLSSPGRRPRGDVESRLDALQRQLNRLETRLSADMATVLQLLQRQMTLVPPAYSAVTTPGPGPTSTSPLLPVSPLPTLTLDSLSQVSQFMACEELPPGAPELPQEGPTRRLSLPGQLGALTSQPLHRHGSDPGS
In the case of `COc1ccc(S(=O)(=O)Nc2ccc3oc(C)c(C(C)=O)c3c2)cc1`, the “hERG current change (%, negative = inhibition) at 10uM” value is reported as 12%.
With `O=[N+]([O-])c1ccc(Oc2cccc3cccnc23)c([N+](=O)[O-])c1` the “hERG current change (%, negative = inhibition) at 10uM” value was -52%.
`COc1ccc(C2Nc3ccccc3C(=O)N2Cc2ccccc2)cc1COc1ccccn1` (stereo not drawn) was tested, and the “hERG current change (%, negative = inhibition) at 10uM” value was -49.4%.
`COc1ccc(CN(CC2CCC(C(=O)O)CC2)C(=S)Nc2cccc(C)c2)cc1` (stereo not drawn) was tested, and the “hERG current change (%, negative = inhibition) at 10uM” value was -2.44%.
For `COc1ccc(-n2cc(-c3ccccc3)c3c(NN4CCOCC4)ncnc32)cc1`, the “hERG current change (%, negative = inhibition) at 10uM” value was -40.6%.
`CC1(C)Cc2nc3sc4c(N(CCO)CCO)ncnc4c3cc2CO1` was tested, and the “hERG current change (%, negative = inhibition) at 10uM” value was 3.56%.
`O=C(NCc1ccc(F)cc1)c1ccncc1` was tested, and the “hERG current change (%, negative = inhibition) at 10uM” value was 13.7%.
`CCc1ccc(CN(C)C(=O)c2cc(S(=O)(=O)N3CCN(CC)CC3)ccc2Cl)cc1` was tested, and the “hERG current change (%, negative = inhibition) at 10uM” value was -25.3%.
For `COc1ccc(S(=O)(=O)N/N=C(/C)c2ccco2)cc1`, the “hERG current change (%, negative = inhibition) at 10uM” value was -6.76%.
In the case of `CCOC(=O)c1[nH]c(C)c(C(=O)N2CCc3c([nH]c4ccccc34)C2c2ccccn2)c1C` (stereo not drawn), the “hERG current change (%, negative = inhibition) at 10uM” value is reported as -0.347%.
`CN(c1ccc(OCC(=O)NCCc2ccccc2)cc1)S(=O)(=O)c1ccc(Cl)cc1` was tested, and the “hERG current change (%, negative = inhibition) at 10uM” value was 15.2%.
With `COc1ccc(C(=O)N2CCCN(C)CC2)c(OC)c1` the “hERG current change (%, negative = inhibition) at 10uM” value was -5.24%.
With `COc1cc(Cl)c(C)cc1NC(=O)COC(=O)c1cc(SC)ccc1Cl` the “hERG current change (%, negative = inhibition) at 10uM” value was 8.99%.
In the case of `Cn1c(Cc2ccccc2)nnc1SCC(=O)Nc1ccc2c(c1)OCO2`, the “hERG current change (%, negative = inhibition) at 10uM” value is reported as 5.64%.
`CC(=O)c1ccc(C(=O)Nc2nnc(-c3ccc(Cl)cc3)o2)cc1` was tested, and the “hERG current change (%, negative = inhibition) at 10uM” value was 4.1%.
In the case of `Cl.O=C(c1ccco1)N(CCCN1CCOCC1)c1nc(-c2ccc(F)cc2)cs1`, the “hERG current change (%, negative = inhibition) at 10uM” value is reported as -29.4%.
In the case of `c1ccc(SCc2cn(C[C@H]3CC[C@@H]([C@@H]4CC[C@H](Cn5cc(CSc6ccccc6)nn5)O4)O3)nn2)cc1`, the “hERG current change (%, negative = inhibition) at 10uM” value is reported as -62.1%.
With `Cc1ccc(S(=O)(=O)c2nc(-c3ccccc3)oc2N2CCC(C(N)=O)CC2)cc1` the “hERG current change (%, negative = inhibition) at 10uM” value was -26.3%.
`COc1ccc(S(=O)(=O)N2CCC(C(=O)NC3(C)CCS(=O)(=O)C3)CC2)cc1OC` (stereo not drawn) was tested, and the “hERG current change (%, negative = inhibition) at 10uM” value was 7.87%.
`O=C(/C=C/c1ccc(F)cc1)N1CCN(Cc2ccccc2)CC1` was tested, and the “hERG current change (%, negative = inhibition) at 10uM” value was -40.6%.
`CCOC(=O)C1=C(SCC(=O)Nc2ccccc2)NC(=O)C(C#N)C12CCCCC2` (stereo not drawn) was tested, and the “hERG current change (%, negative = inhibition) at 10uM” value was -5.43%.
`COc1ccc(-c2cc(=O)oc3cc(OCC(=O)NCc4ccccn4)ccc23)cc1` was tested, and the “hERG current change (%, negative = inhibition) at 10uM” value was -6.52%.
With `O=c1c2ccccc2oc2cc(C#Cc3ccccn3)ccc12` the “hERG current change (%, negative = inhibition) at 10uM” value was 7.36%.
With `Cc1noc(C)c1C(=O)Nc1ccccc1C(=O)NCCc1ccccc1` the “hERG current change (%, negative = inhibition) at 10uM” value was 8.93%.
With `O=C(Nc1ccnn1C1CCN(Cc2ccccc2)CC1)C1CCOC1` (stereo not drawn) the “hERG current change (%, negative = inhibition) at 10uM” value was 18.8%.
With `CCOC(=O)N1CCN(C(=O)CSc2ccc(-c3ccncc3)nn2)CC1` the “hERG current change (%, negative = inhibition) at 10uM” value was -0.414%.
For `Cc1ccc(-c2nn(-c3ccc(F)cc3)cc2C(=O)N2CCN(C3CCS(=O)(=O)C3)CC2)cc1` (stereo not drawn), the “hERG current change (%, negative = inhibition) at 10uM” value was -61.6%.
For `NC(=O)c1cc(Cc2ccccc2)sc1NC(=O)c1ccco1`, the “hERG current change (%, negative = inhibition) at 10uM” value was -13.6%.
With `O=C(NCCOc1ccccc1)c1cc2ccccc2o1` the “hERG current change (%, negative = inhibition) at 10uM” value was -2.6%.
`CC(C)c1ccc(NC(=O)c2ccc(Br)o2)cc1` was tested, and the “hERG current change (%, negative = inhibition) at 10uM” value was 3.82%.
`CCC(=O)Nc1ccc(N2CCN(C(=O)c3cccs3)CC2)cc1` was tested, and the “hERG current change (%, negative = inhibition) at 10uM” value was -7.15%.
With `CCN(CC)CCCN1C(=O)CSC1c1ccc2c(c1)OCO2.Cl` (stereo not drawn) the “hERG current change (%, negative = inhibition) at 10uM” value was -39.2%.
In the case of `COc1cccc2c1c(NC(=O)Nc1ccc(F)cc1F)nn2C`, the “hERG current change (%, negative = inhibition) at 10uM” value is reported as 15.3%.
For `COC(=O)c1[nH]c2ccc(C)cc2c1NC(=O)CN1CCC(C)CC1`, the “hERG current change (%, negative = inhibition) at 10uM” value was -8.97%.
For `O=c1[nH]c(C2CCCN(S(=O)(=O)c3ccccc3)C2)nc2c1nnn2Cc1ccc(OC(F)(F)F)cc1` (stereo not drawn), the “hERG current change (%, negative = inhibition) at 10uM” value was 26.6%.
With `O=c1cc(CN2CCN(Cc3ccccc3)CC2)c2cc(O)ccc2o1` the “hERG current change (%, negative = inhibition) at 10uM” value was -68.2%.
In the case of `COc1ccc(/C=C/CN2CCCC(C(=O)c3ccc(OC)c(F)c3)C2)cc1` (stereo not drawn), the “hERG current change (%, negative = inhibition) at 10uM” value is reported as -94.5%.
With `O=C(CN1CCN(C(=O)C2CCC2)CC1)Nc1ccc(F)cc1` the “hERG current change (%, negative = inhibition) at 10uM” value was -69.9%.
`CC(=O)NC(Cc1ccc(F)cc1)C(=O)NC1CCN(c2nnnn2-c2ccccc2)CC1` (stereo not drawn) was tested, and the “hERG current change (%, negative = inhibition) at 10uM” value was -41%.
With `Cc1ccsc1C(=O)NNC(=O)c1csc(N2CCOCC2)n1` the “hERG current change (%, negative = inhibition) at 10uM” value was 12.7%.
In the case of `CN1/C(=C\C=C\C2=[N+](C)c3ccc4ccccc4c3C2(C)C)C(C)(C)c2ccccc21.[O-][Cl+3]([O-])([O-])[O-]`, the “hERG current change (%, negative = inhibition) at 10uM” value is reported as -75.7%.
With `Cc1cc(Cl)ccc1NC(=S)NCCc1ccc(S(N)(=O)=O)cc1` the “hERG current change (%, negative = inhibition) at 10uM” value was -16.1%.
